Screening data from PubChem BioAssay.
The entries come from a sample that favours hits as a whole.
ClpP mod: qHTS Assay for Activators of ClpP; actives 1.9% (n = 340,000); ATP-dependent Clp protease proteolytic subunit (Bacillus subtilis (strain 168)), P80244; purified B. subtilis ClpP, FRET peptide cleavage, 20 min; Potency, µM (doses to about 57.5 µM), for the others: at the top dose activity change, negative = active; active = well fitted falling curve with a large enough effect; inconclusive = small, poorly fitted or top-dose-only effect; inactive = no such curve, though single readings can be large or run the other way; also: the source files actives as falling curves though it sought activators and does not explain the sign; nearly all actives have a fitted effect of over 65% in size
Target sequence (P80244 whole entry, looked up): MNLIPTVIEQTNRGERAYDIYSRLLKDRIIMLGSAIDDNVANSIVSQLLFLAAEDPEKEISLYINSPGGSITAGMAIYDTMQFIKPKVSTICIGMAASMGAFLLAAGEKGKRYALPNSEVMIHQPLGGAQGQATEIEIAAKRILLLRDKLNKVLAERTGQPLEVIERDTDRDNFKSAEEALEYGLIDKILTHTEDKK
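Purified B. subtilis ClpP, 10 microg/mL final in Tris/HCl pH8 with KCl, BSA, glycerol and Tween-20, cleaved an Abz/nitrotyrosine-quenched decapeptide. Fluorescence (ex 320, em 430) was read at 0 and 20 min at room temperature. Delta was normalized to 5.8 microM ADEP and DMSO/no-enzyme controls.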
GALK inh: inhibitors of human galactokinase. P51570. Purified GALK, Kinase-Glo residual ATP luminescence. Potency, µM (top dose mostly 57.5 µM), for the others: at the highest dose activity change, negative = inhibition, usual class: inhibitors. actives 0.007% (n = 270,000). AID 1868; also: % is scaled to controls: 0 for no effect and ±100 for the full control effect
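Compounds were pin-transferred into ATP buffer (35 uM final), then GALK plus galactose (5 nM, 100 uM final) was added. After 1 h at room temperature, Kinase-Glo Plus was added and luminescence read after 10 min.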
Eya2 inh: Eya2 (human) phosphatase inhibition. O00167. recombinant Eya2, OMFP fluorescence dephosphorylation (OMFP is methylfluorescein phosphate). Potency, µM (doses to about 76.9 µM), for the others: at the highest dose activity, negative = inhibition, actives largely listed as inhibitors. actives 0.006% (n = 330,000); also: % is scaled to controls: 0 for no effect and ±100 for the full control effect
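Eya2 protein (added as 0.2 uM solution) was preincubated with compound for 10 min at ambient temperature in 50 mM HEPES pH 7.5, 50 mM NaCl, 5 uM MgCl2, 0.05% BSA, 1 mM DTT. OMFP (added at 50 uM) then reacted 10 min; fluorescence read at 485/525 nm.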
USP2a inh: USP2a (human) protease inhibition; actives 0.01% (n = 330,000); O75604; USP2 core, Ub-CHOP2 coupled fluorogenic reporter, 485/531; Potency, µM (doses to about 38.3 µM), without a hit: at the highest dose activity change, negative = inhibition, actives largely listed as inhibitors;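 also: plate controls were DMSO wells for no effect and full inhibition by NEM control for full effect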
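Deubiquitinase activity read as fluorescence (485/531 nm) after Ub-CHOP2 cleavage activates the enterokinase reporter on its substrate; USP2 core 10nM, Ub-CHOP2 and substrate 25nM each, 30min compound preincubation then 60min RT; data normalized to NEM, curves fitted.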
* marks the source's active call; other numbers are inactive results; ? = inconclusive; · = no result shown; [ ] = remark or other dose. Unless noted, calls follow the shape of the dose curve; as a rule, active = well fitted inhibition curve with a large enough effect; inconclusive = small, poorly fitted or top-dose-only effect, or effect the other way; inactive = flat fitted curve, though single readings scatter. Potency is read from the fitted curve at half-maximal effect.

SMILES	ClpP mod	GALK inh	Eya2 inh	USP2a inh
CCCCc1cc(=O)oc2cc(OCC(=O)N(CC)CC)ccc12	28µM*	-1%	13%	-6%
C#CCOC(=O)Nc1ccc(=O)n(Cc2c(Cl)cccc2Cl)c1	28µM*	-7%	8%	-1%
O=C(O)c1ccccc1NCc1ccncc1	14µM*	3%	3%	-1%
COc1ccc(C2OC34CCCCC3C(C#N)(C#N)C2(C#N)C(=N)O4)cc1 (stereo not given)	11µM*	-1%	12%	16%
Cc1cccn2c(=O)c3cc(C(=O)NCc4ccco4)c(=N)n(CCc4ccccc4)c3nc12	·	0%	9%	1%
CCOC(=O)c1ccc(Oc2nc(N(C)C)nc(N3CCOCC3)n2)cc1	2%	-1%	2%	1%
O=C(Cn1c(-c2cccs2)cc2cc(F)ccc21)NCCc1ccc(Cl)cc1	4%	·	·	·
O=C(NC(c1ccccc1)c1ccc2ccccc2n1)C1CCN(CCOc2ccc(Cl)cc2)CC1 (stereo not given)	-4%	·	·	·
CC(=O)c1ccccc1OCCCN1CCCCC1	-7%	-1%	-9%	2%
COc1ccc(-c2ccc(-c3noc(-c4ccccc4)n3)c(OC)n2)cc1	84%	-1%	-7%	1%
CCN(CC)CCCNC(=O)c1c2c(nc3ccccc13)C(=O)N(C1CCCCC1)C2	14µM*	·	·	·
O=c1oc2ccc3ccccc3c2c2c1SC(C(F)(F)F)C2 (stereo not given)	35µM*	0%	6%	3%
COCC(=O)N(Cc1cc2ccc(C)cc2[nH]c1=O)c1ccc(OC)cc1	?	0%	-24%	-2%
CCOc1ccccc1NCN1C(=O)c2ccccc2C1=O	1%	·	·	·
Cc1ccc(S(=O)(=O)c2cn(C)c3cc(N4CCCC4)c(F)cc3c2=O)c(C)c1	28µM*	·	·	·
CSc1ccc(-c2c(C#N)c(N)nc3c2CCCC3)cc1	-1%	5%	-3%	0%
COc1ccccc1-c1sc2ccccc2c1-c1ccc(OCCN2CCCCC2)cc1	32µM*	·	-5%	-2%
CC(=O)N=C1SC2CS(=O)(=O)CC2N1c1c(Cl)cccc1Cl (stereo not given)	32µM*	1%	1%	0%
Clc1ccc2[nH]c(-c3ccccc3)cc2c1	28µM*	3%	-39%	-1%
CCOc1cc(-c2nc(-c3ccncc3)no2)cc(OCC)c1OCC	3%	4%	3%	2%
COc1cc2c(cc1NC(=O)COC(=O)C1CC(=O)N(Cc3ccco3)C1)oc1ccccc12 (stereo not given)	25µM*	2%	3%	0%
CCC(Sc1ncnc2c1c(-c1ccccc1)cn2-c1ccc(OC)cc1)C(=O)OC (stereo not given)	32µM*	1%	0%	5%
Cc1ccc(-c2noc(CNC(=O)c3ccccc3)n2)cc1	-2%	·	·	·
CCOC(=O)CC(Nc1nc(N2CCOCC2)nc(N2CCOCC2)n1)c1ccccc1Cl (stereo not given)	-1%	-2%	-11%	2%
CC1(C)CC(=O)c2cc(OCC(=O)N3CCOCC3)ccc2O1	28µM*	1%	-18%	-1%
SMILES	ClpP mod	GALK inh	Eya2 inh	USP2a inh
Nc1c2c(nc3ccccc13)N(C1CCCCC1)CC2	14µM*	1%	7%	2%
COc1cc2c(OC)cccc2cc1C(=O)O	16µM*	0%	-2%	1%
COc1ccc(-c2ccc(C)cc2)cc1[C@H]1[C@H]2C=CC[C@@H](C)[C@@H]2C(=O)N1Cc1ccccc1	-3%	0%	4%	7%
C[C@@H]1CN([C@@H](C)CO)C(=O)c2cc(NS(=O)(=O)c3cccs3)ccc2O[C@H]1CN(C)Cc1ccc(C(F)(F)F)cc1	-1%	·	-21%	-16%
CCOC(=O)CN(c1ccccc1)S(=O)(=O)c1ccc(F)cc1	·	11%	7%	2%
Cn1nc(C(F)(F)F)c(-c2ccc(Br)cc2)c1NC(=O)C1CCC1C(=O)O (stereo not given)	·	·	-18%	1%
Cn1c(SCC(=O)c2ccccc2)nnc1-c1cccc(N)c1	-3%	4%	-14%	1%
Cc1ccc(NC(=O)NC(=O)N(C(C)C)S(C)(=O)=O)nc1	35µM*	0%	-16%	2%
Cc1ccc(NC(=O)c2sc(Cl)nc2-c2ccccc2)cc1	-3%	2%	5%	7%
CC(Oc1ccccc1)C(=O)N1CCN(C(=O)C(C)Oc2ccccc2)CC1 (stereo not given)	-1%	5%	2%	1%
COC(=O)c1ccc(Sc2nnnn2-c2ccccc2)c([N+](=O)[O-])c1	-4%	3%	4%	0%
CCn1c(CNC(=O)c2ccccc2Br)nnc1SCC(=O)Nc1nncs1	14µM*	15%	-13%	-1%
